# Measurements: PubChem BioAssay (NCI)
# About 79,000 compounds went through this panel and 15% of them were active in at least one assay; those are over-represented in the sample as a whole. A number with no mark means an inactive call. Activity calls are given as the source filed them. Rule as the data show it: active = growth inhibition above about 70%; inactive = the rest.
# Tests used:
# [1] = NCI Yeast Anticancer Drug Screen. Data for the rad52 strain (AID 147);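 also: 0% = growth of vehicle-treated control cultures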; conditions: S. cerevisiae rad52 mutant growth inhibition, hits give high values
# How it was run: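 Measured: yeast growth inhibition. System: strain with a defined DNA damage repair alteration. Reference: vehicle-treated control cultures.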
# [2] = NCI Yeast Anticancer Drug Screen. Data for the wt1 strain (AID 149);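 also: 0% = growth of vehicle-treated wt1 cultures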; conditions: S. cerevisiae wt1 strain (SPY 50644) growth inhibition, hits give high values
# How it was run: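 Readout: yeast growth inhibition, normalised to vehicle controls, in the wt1 strain exposed to test compounds.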
# [3] = NCI Yeast Anticancer Drug Screen. Data for the rad50EPP+ strain (AID 151);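 also: 0% = growth of vehicle-treated control cultures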; conditions: S. cerevisiae rad50 mutant strain, hits give high values
# How it was run: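 One strain with a rad50 alteration (rad50EPP+) was compound-treated, its growth then compared to that of vehicle controls.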
# [4] = NCI Yeast Anticancer Drug Screen. Data for the mgt1 strain (AID 153); conditions: S. cerevisiae mgt1 mutant growth inhibition, hits give high values
# How it was run: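 After exposure of the mgt1 yeast mutant to compound, growth was measured and reported as inhibition compared with vehicle controls.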
# [5] = NCI Yeast Anticancer Drug Screen. Data for the rad50 strain (AID 155);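 also: 0% = growth of vehicle-only cultures of the same strain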; conditions: S. cerevisiae rad50 strain growth inhibition, hits give high values
# How it was run: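 Compounds were tested on a yeast strain with an engineered DNA damage repair alteration; the reported value is growth inhibition normalised to vehicle treatment.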
# [6] = NCI Yeast Anticancer Drug Screen. Data for the mec2-1 strain (AID 157); conditions: S. cerevisiae mec2-1 strain, hits give high values
# How it was run: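 Test agents were screened against the mec2-1 yeast strain, with defined DNA repair or cell cycle alteration. Growth was scored as inhibition against vehicle-only controls.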
# [7] = NCI Yeast Anticancer Drug Screen. Data for the rad14 strain (AID 159);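 also: 0% = growth of vehicle-treated control cultures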; conditions: S. cerevisiae rad14 strain growth inhibition, hits give high values
# How it was run: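 Compound-treated yeast with a defined DNA-repair lesion; growth inhibition normalised to vehicle-treated cultures.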
# [8] = NCI Yeast Anticancer Drug Screen. Data for the sgs1 mgt1 strain (AID 161);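 also: 0% = growth of cultures given vehicle only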; conditions: S. cerevisiae sgs1 mgt1 strain, hits give high values
# How it was run: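 Test agents were incubated with a DNA-repair-mutant yeast strain. Growth was then read and compared against vehicle-treated controls.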
# [9] = NCI Yeast Anticancer Drug Screen. Data for the CLN2oe strain (AID 163);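 also: 0% = growth of vehicle-only control cultures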; conditions: S. cerevisiae CLN2oe strain, hits give high values
# How it was run: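 Here, growth inhibition in a cell-cycle-altered yeast strain after compound exposure was quantified against vehicle control growth.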
# [10] = NCI Yeast Anticancer Drug Screen. Data for the cln2 rad14 strain (AID 165);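 also: 0% = growth equal to vehicle treated cultures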; conditions: S. cerevisiae cln2 rad14 strain, hits give high values
# How it was run: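 Growth of compound-exposed yeast (cln2 rad14 genotype) measured and expressed as inhibition relative to vehicle.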
# [11] = NCI Yeast Anticancer Drug Screen. Data for the bub3 strain (AID 167); conditions: S. cerevisiae bub3 mutant strain, hits give high values
# How it was run: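 Growth of a checkpoint-deficient yeast mutant is measured after compound exposure. Values represent inhibition relative to vehicle.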
# [12] = NCI Yeast Anticancer Drug Screen. Data for the wt2 strain (AID 169);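 also: 0% = growth of vehicle-treated yeast cultures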; conditions: S. cerevisiae wt2 strain growth inhibition, hits give high values
# How it was run: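 Genetically defined yeast strains from a DNA-repair/cell-cycle panel were used. Compound-exposed yeast growth was measured, and the inhibition was calculated relative to vehicle treatment.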
# [13] = NCI Yeast Anticancer Drug Screen. Data for the mlh1 strain (AID 171);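 also: 0% = growth of vehicle-treated control cultures of the same strain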; conditions: S. cerevisiae mlh1 strain growth inhibition, hits give high values
# How it was run: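 Here the genetically defined yeast mutant is grown with each compound, and the extent to which its growth falls below that of vehicle-exposed cells is reported.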
# [14] = NCI Yeast Anticancer Drug Screen. Data for the sgs1 strain (AID 173);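 also: 0% = growth of vehicle-only control cultures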; conditions: S. cerevisiae sgs1 mutant, hits give high values
# How it was run: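 Relative growth inhibition, referenced to vehicle, was determined in a yeast strain with a defined alteration affecting DNA damage repair or cell cycle control after compound exposure.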
# [15] = NCI Yeast Anticancer Drug Screen. Data for the mlh1 rad18 strain (AID 175); conditions: S. cerevisiae mlh1 rad18 strain growth inhibition, hits give high values
# How it was run: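 In this whole-cell yeast screen, a strain with altered DNA damage repair is challenged with compound, and its growth is measured against matched vehicle-treated controls.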
# [16] = NCI Yeast Anticancer Drug Screen. Data for the rad18 strain (AID 177); conditions: S. cerevisiae rad18 mutant growth inhibition, hits give high values
# How it was run: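 Screen uses a yeast strain with a defined lesion in DNA damage repair; compound effect is read as loss of growth compared to untreated vehicle cultures.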
# [17] = at 5.0 µM (retest, dose inferred, filed as 0.5)
# [18] = at 50.0 µM (retest, dose inferred, filed as 5.0)
smiles,measurement,setting,value
COc1ccc(NC(=S)N/N=C(\c2ccccc2)c2ccccn2)cc1,growth inhibition,[1]; at 1.2 µM,-3%
same,growth inhibition,[1]; at 3.7 µM,-3%
same,growth inhibition,[1]; at 11.0 µM,-3%
same,growth inhibition,[1]; at 33.0 µM,59%
same,growth inhibition,[1]; at 100.0 µM,96% (active)
same,growth inhibition,[2]; at 1.2 µM,-4%
same,growth inhibition,[2]; at 3.7 µM,-3%
same,growth inhibition,[2]; at 11.0 µM,-3%
same,growth inhibition,[2]; at 33.0 µM,50%
same,growth inhibition,[2]; at 100.0 µM,95% (active)
same,growth inhibition,[3]; at 1.2 µM,0%
same,growth inhibition,[3]; at 3.7 µM,4%
same,growth inhibition,[3]; at 11.0 µM,5%
same,growth inhibition,[3]; at 33.0 µM,3%
same,growth inhibition,[3]; at 100.0 µM,55%
same,growth inhibition,[4]; at 1.2 µM,-1%
same,growth inhibition,[4]; at 3.7 µM,-6%
same,growth inhibition,[4]; at 11.0 µM,8%
same,growth inhibition,[4]; at 33.0 µM,52%
same,growth inhibition,[4]; at 100.0 µM,95% (active)
same,growth inhibition,[5]; at 1.2 µM,0%
same,growth inhibition,[5]; at 3.7 µM,1%
same,growth inhibition,[5]; [17],12%
same,growth inhibition,[5]; at 11.0 µM,-34%
same,growth inhibition,[5]; at 33.0 µM,59%
same,growth inhibition,[5]; [18],89% (active)
same,growth inhibition,[5]; at 50.0 µM,68.1%
same,growth inhibition,[5]; at 100.0 µM,95% (active)
same,growth inhibition,[6]; at 1.2 µM,0%
same,growth inhibition,[6]; at 3.7 µM,-7%
same,growth inhibition,[6]; [17],13%
same,growth inhibition,[6]; at 11.0 µM,-5%
same,growth inhibition,[6]; at 33.0 µM,61%
same,growth inhibition,[6]; [18],75% (active)
same,growth inhibition,[6]; at 50.0 µM,74.7% (active)
same,growth inhibition,[6]; at 100.0 µM,95% (active)
same,growth inhibition,[7]; at 1.2 µM,-4%
same,growth inhibition,[7]; at 3.7 µM,-4%
same,growth inhibition,[7]; at 11.0 µM,-6%
same,growth inhibition,[7]; at 33.0 µM,65%
same,growth inhibition,[7]; at 100.0 µM,95% (active)
same,growth inhibition,[8]; [17],-34%
same,growth inhibition,[8]; [18],91% (active)
same,growth inhibition,[8]; at 50.0 µM,78.3% (active)
same,growth inhibition,[9]; at 1.2 µM,-1%
same,growth inhibition,[9]; at 3.7 µM,-4%
same,growth inhibition,[9]; at 11.0 µM,-4%
same,growth inhibition,[9]; at 33.0 µM,55%
same,growth inhibition,[9]; at 100.0 µM,95% (active)
same,growth inhibition,[10]; [17],33%
same,growth inhibition,[10]; [18],88% (active)
same,growth inhibition,[10]; at 50.0 µM,79.2% (active)
same,growth inhibition,[11]; at 1.2 µM,-6%
same,growth inhibition,[11]; at 3.7 µM,4%
same,growth inhibition,[11]; [17],35%
same,growth inhibition,[11]; at 11.0 µM,4%
same,growth inhibition,[11]; at 33.0 µM,-4%
same,growth inhibition,[11]; [18],90% (active)
same,growth inhibition,[11]; at 50.0 µM,83.9% (active)
same,growth inhibition,[11]; at 100.0 µM,66%
same,growth inhibition,[12]; at 1.2 µM,-4%
same,growth inhibition,[12]; at 3.7 µM,-4%
same,growth inhibition,[12]; at 11.0 µM,-3%
same,growth inhibition,[12]; at 33.0 µM,53%
same,growth inhibition,[12]; at 100.0 µM,96% (active)
same,growth inhibition,[13]; at 1.2 µM,-4%
same,growth inhibition,[13]; at 3.7 µM,-4%
same,growth inhibition,[13]; at 11.0 µM,-2%
same,growth inhibition,[13]; at 33.0 µM,60%
same,growth inhibition,[13]; at 100.0 µM,94% (active)
same,growth inhibition,[14]; at 1.2 µM,-5%
same,growth inhibition,[14]; at 3.7 µM,-4%
same,growth inhibition,[14]; at 11.0 µM,0%
same,growth inhibition,[14]; at 33.0 µM,52%
same,growth inhibition,[14]; at 100.0 µM,97% (active)
same,growth inhibition,[15]; [17],55%
same,growth inhibition,[15]; [18],90% (active)
same,growth inhibition,[15]; at 50.0 µM,83.7% (active)
same,growth inhibition,[16]; at 1.2 µM,-3%
same,growth inhibition,[16]; at 3.7 µM,0%
same,growth inhibition,[16]; at 11.0 µM,-2%
same,growth inhibition,[16]; at 33.0 µM,51%
same,growth inhibition,[16]; at 100.0 µM,95% (active)
